# Results taken from PubChem BioAssay (NCATS).
# Unmarked numbers belong to inactive results. Records with an inconclusive call do not appear. Activity calls are given as the source filed them. The call rests on the fitted dose curve; in most records, active means well fitted curve in the direction sought with a large enough effect; inconclusive means small, poorly fitted or top-dose-only effect, or another doubt; inactive means no such curve, though single readings can be large; an effect the other way counts as inactive or inconclusive.
# Assay: qHTS of Nrf2 Activators: LOPAC Validation (AID 624149); further: 0% is about no effect
# Details: Nrf2/ARE reporter cell assay; series mostly up to 46.1 µM; activation: at the top concentration
# In short: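 ARE reporter activation measured in AREc32 firefly luciferase cells after 24 hr compound exposure; Steady-Glo luminescence.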
row,SMILES,activation [%]
1,Cn1c(=O)[nH]c2ncn(C)c2c1=O,-1.53
2,N#CC(=C(\N)Sc1ccccc1N)/C(C#N)=C(/N)Sc1ccccc1N,10.4
3,O=C(O)Cc1c[nH]c2ccc(O)cc12,6.33
4,CN(C)S(=O)(=O)c1ccc2c(c1)/C(=C/c1cc3c([nH]1)CCCC3)C(=O)N2,1.24
5,CN(C)C(=O)/N=N/C(=O)N(C)C,0.249
6,COc1cccc(OC)c1OCCNCC1CSc2ccccc2O1 (stereo unspecified),1.48
7,N=C(N)SCCc1cnc[nH]1,-1.08
8,N=C(N)c1ccc(N)cc1,-1.16
9,CCn1c(=O)[nH]c2cc(Cl)c(Cl)cc21,7.34
10,Cn1c(=O)c2[nH]c(C3CCCC3)nc2n(C)c1=O,-1.21
11,OCC1NCC(O)C(O)C1O (stereo unspecified),-3.61
12,CC(=O)NNC(=O)N1Cc2ccccc2Oc2ccc(Cl)cc21,-2.36
13,O=C(O)C1CCNCC1,-0.928
14,COc1ccccc1N1CCN(CCCCNC(=O)c2ccc3ccccc3c2)CC1,-1.41
15,c1ccc2nc(C3=NCCN3)ccc2c1,-2.13
16,CCN1C(=O)C=CC1=O,-1.51
17,N[C@H](C(=O)O)[C@H](O)C(=O)O,-1.72
18,C[N+](C)(C)CC=O,-0.567
19,CCCCCC(O)CCCC(=O)O (stereo unspecified),-1.52
20,C=CC1(C)CC(=O)C2(O)C(C)(O1)C(OC(C)=O)C(O)C1C(C)(C)CCC(O)C12C (stereo unspecified),0.238
21,COC(=O)C1=C(C)NC(C)=C([N+](=O)[O-])C1c1ccccc1C(F)(F)F (stereo unspecified),-2.29
22,O=C1OC(=O)C2C3CCC(O3)C12 (stereo unspecified),-1.36
23,N#Cc1cc2nc(O)c(O)nc2cc1[N+](=O)[O-],-1.77
24,C[C@@]1(C2CCCC2)Cc2cc(OCC(=O)O)c(Cl)c(Cl)c2C1=O,-1.28
25,COc1ccccc1N1CCN(CCCNc2c(C)c(=O)n(C)c(=O)n2C)CC1,0.692
26,NC(=O)CC[C@H](N)C(=O)O,-0.753
27,O=C(O)C1CCCNC1 (stereo unspecified),0.559

# Assay: HTS Assay for Allosteric Antagonists of the Human D2 Dopamine Receptor: Hit Validation in HTRF (AID 624455); further: potency means the concentration at half of the fitted maximal effect;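 further: stable D1 dopamine receptor cell line scored for blocking the D1 response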; on activity, negative = inhibition: on the % scale 0 is the no-effect control and ±100 the full control effect
# Details: Cells stably expressing D1 dopamine receptor, inhibition mode; series mostly up to 46.1 µM; activity, negative = inhibition: at the top concentration
# In short: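 Signal from an HTRF read-out in D1-expressing stable cells gave hit activity as inhibition of the D1 response.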
SMILES,"activity, negative = inhibition [%]",Potency
Cn1c(=O)[nH]c2ncn(C)c2c1=O,-6.58,–
O=C(O)Cc1c[nH]c2ccc(O)cc12,4.92,–
CN(C)S(=O)(=O)c1ccc2c(c1)/C(=C/c1cc3c([nH]1)CCCC3)C(=O)N2,8.27,–
CN(C)C(=O)/N=N/C(=O)N(C)C,3.93,–
CC(=O)C(C)=O,-2.74,–
CSC(=N)N,4.69,–
O=C(O)c1cc2cc(F)ccc2[nH]1,5.74,–
CCN(CC)CCOC(=O)c1cc(Cl)c(N)cc1OC,-1.67,–
COc1cccc(OC)c1OCCNCC1CSc2ccccc2O1 (stereo unspecified),–,291 nM (active)
N=C(N)SCCc1cnc[nH]1,0.979,–
Cc1ccc([N+](=O)[O-])cc1S(=O)(=O)N(C)C,-3.79,–
CNc1cc(NS(=O)(=O)c2ccc(N)cc2)nc(NC)n1,-7.62,–
N=C(N)c1ccc(N)cc1,-13.7,–
CCn1c(=O)[nH]c2cc(Cl)c(Cl)cc21,-7.98,–
Cn1c(=O)c2[nH]c(C3CCCC3)nc2n(C)c1=O,9.22,–
Nc1ccc(-c2ccc3ccccc3n2)cc1,-1.17,–
O=C(O)C1CCNCC1,3.02,–

SMILES,"activity, negative = inhibition [%]",Potency
COc1ccccc1N1CCN(CCCCNC(=O)c2ccc3ccccc3c2)CC1,4.25,–
c1ccc2nc(C3=NCCN3)ccc2c1,3.22,–
CCN1C(=O)C=CC1=O,-4.53,–
CC(N)(Cc1ccc(O)cc1)C(=O)O (stereo unspecified),20.8,–
N[C@H](C(=O)O)[C@H](O)C(=O)O,-4.53,–
C=CC[C@H](N)C(=O)O,-1.24,–
C[N+](C)(C)CC=O,0.13,–
CCCCCC(O)CCCC(=O)O (stereo unspecified),3.97,–
C=CC1(C)CC(=O)C2(O)C(C)(O1)C(OC(C)=O)C(O)C1C(C)(C)CCC(O)C12C (stereo unspecified),–,517 nM (active)
CC(N)=NCCCC[C@@H](N)C(=O)O,-11,–
COC(=O)C1=C(C)NC(C)=C([N+](=O)[O-])C1c1ccccc1C(F)(F)F (stereo unspecified),4.43,–
O=C1OC(=O)C2C3CCC(O3)C12 (stereo unspecified),0.153,–
N#Cc1cc2nc(O)c(O)nc2cc1[N+](=O)[O-],3.73,–
C[C@@]1(C2CCCC2)Cc2cc(OCC(=O)O)c(Cl)c(Cl)c2C1=O,2.45,–
COc1ccccc1N1CCN(CCCNc2c(C)c(=O)n(C)c(=O)n2C)CC1,-1.82,–
NC(=O)CC[C@H](N)C(=O)O,3.89,–
O=C(O)C1CCCNC1 (stereo unspecified),1.91,–
